Compound activity deposited in PubChem BioAssay by Broad Institute.
This is a sample that favours compounds with a hit; in the whole collection about 3% have one here.
Wnt bcat act = activates Wnt/beta-catenin signaling in a reporter cell assay. activator, plate reader. activation, % at 9.35 µM. 300,000 tested, 1.2% active. AID 743398; in the data active means activation above about 30%, passing the limit was not always enough; inconclusive means no clear call, values can overlap the other calls;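 further: 0% = neutral control wells and 100% = positive control wells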
MITF act = MITF TRPM1 promoter activation in melanoma cells. SK-MEL-5 TRPM1-promoter luciferase, 24 h; % of positive control, neutral wells = 0. activation, % at 12.5 µM. 300,000 tested, 0.75% active;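 active means mean activation of at least 80% with every replicate also reaching 80%; inconclusive means mean reaches 80% but some replicate falls short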;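 further: 0% = neutral control wells and 100% = parthenolide positive control wells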
PfHsp90 yeast 2 = reduces growth (ATP signal) of yeast expressing P. falciparum Hsp90; S. cerevisiae expressing PfHsp90, BacTiter-Glo ATP, 48 h; yeast lacking PDR1 and PDR3 efflux regulators; inhibition, % at 9.4 µM; 310,000 tested, 0.32% active; AID 504621;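 active means every replicate shows inhibition above about 80%, whatever the replicate mean, limit read from the data; inconclusive means mean inhibition reaches the set limit but some replicate falls short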;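 further: 0% = DMSO neutral controls and 100% = 20 µM radicicol positive controls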
Glyco luc inh = N-linked glycosylation inhibition | D54 ERlucT glycosylation luciferase reporter, 24 h; percent of 100 nM tunicamycin response | reporter increase, % at 12.5 µM | 360,000 tested, 0.23% active | AID 588692;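 active means mean luciferase reporter signal, scaled so untreated is 0 and the glycosylation-blocking control 100, at or above a set limit in every replicate; inconclusive means mean reaches the limit but not every replicate does; inactive means mean below the limit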;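 further: luciferase carries N-glycosylation sites so blocking glycosylation raises the light; 0% = median of neutral control wells and 100% = median of 100 nM tunicamycin wells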
esBAF inh = inhibitors of esBAF chromatin remodeling in mouse ES cells. Bmi1-luciferase knock-in reporter, 24 h; 100% = twice the neutral-well signal. reporter increase, % at 12.5 µM. 350,000 tested, 2% active; in the data active means activation above about 40%; inconclusive means no clear call, values can overlap the other calls;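 further: 0% = median of the plate's neutral control wells and 100% = double that signal; a rise in the Bmi1 reporter signal indicates esBAF inhibition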
Vif imaging = HIV Vif inhibition. HEK293T cells, Vif self-association by quenched fluorescence, imaging, 24 h. 340,000 tested, 0.35% active. AID 602346. inhibition, % at 7.49 µM; in the data active means inhibition above about 50%, passing the limit was not always enough; inconclusive means no clear call, values can overlap the other calls; inactive means below about 31%
Active calls of the source: *; ? = inconclusive; · = not tested or not shown; ! = not active in a repeat.

SMILES | Wnt bcat act | MITF act | PfHsp90 yeast 2 | Glyco luc inh | esBAF inh | Vif imaging
CC(Oc1ccc(Cl)cc1Cl)C(=O)N(Cc1ccco1)C1CCS(=O)(=O)C1 (stereo not drawn) | -2.0 | -8.3 | 32.7 | -1.5 | -2.4 | -8.5
CC(Oc1ccc(F)cc1Br)c1nc2ccccc2c(=O)[nH]1 (stereo not drawn) | 7.4 | 13.6 | -70.4 | 3.2 | 11.7 | 4.4
Cc1ccc2nc(SCC(=O)c3ccccc3)nc(=O)n2c1 | 11.7 | 70.5 | · | -10.3 | 67.9* | 8.0
Nc1ccccc1C#Cc1ccccc1 | 38.9* | 132.8* | -2.6 | -4.4 | 68.6* | -4.0
CC(=O)c1ccc(OCc2cc(C(=O)N3CCC(c4ccncc4)CC3)no2)cc1 | 11.8 | -7.3 | 8.4 | -0.5 | 0.5 | -8.8
Nc1nc(-c2cc(-c3ccccc3)no2)cs1 | 46.4* | 88.3* | 13.1 | -9.9 | 18.0 | 2.5
O=C(CNC1CCCCC1)N1CCc2ccccc2C1 | -3.0 | · | -3.6 | 1.9 | · | 3.4
O=[N+]([O-])c1cc(-c2cnc3ccccc3n2)ccc1Oc1ccc(Br)cc1 | · | · | -33.7 | 1.1 | 44.2* | -1.3
COC(=O)c1ccc(-c2ccc(Cl)cc2)nc1C | · | 92.6* | -22.7 | -13.3 | 21.3 | 4.1
Cn1cccc1C(=O)OCC(=O)Nc1ccc2c(c1)OCCO2 | 49.4* | 3.9 | 10.8 | -14.4 | · | 0.8
CC(NC(=O)Nc1nccs1)(C(F)(F)F)C(F)(F)F | · | 9.9 | -6.8 | 1.8 | -2.4 | 0.1
Cc1ccc(-c2nn(-c3ccccc3)cc2/C=N/O)cc1 | 3.3 | 91.7* | · | -0.6 | 14.0 | ·
O=C(COc1cccnc1[N+](=O)[O-])Nc1cc(Cl)ccc1Cl | -2.3 | 67.5 | -8.1 | 0.7 | 48.1* | 6.0
Cc1occc1C(=O)NNC(=S)NC(=O)COc1ccc(Cl)cc1Cl | 1.7 | 6.3 | 2.2 | 3.2 | 13.3 | -4.5
CN1[C@@H]2c3ccc(/C=C/c4ccccc4)c(=O)n3C[C@@H]2[C@@H](CO)[C@@H]1C(=O)Nc1nccs1 | · | · | · | · | 4.2 | ·
COc1cc2sc3ccc(-c4ccc(CN5CCOCC5)cc4)cc3c(=O)c2cc1OC | 21.5 | -3.5 | 11.4 | -1.8 | 19.9 | -25.0
COc1ccc(CC(=O)Nc2cc(C)ccc2O)cc1OC | -3.6 | 3.4 | 4.3 | 0.6 | · | 2.6
O=C(COC(=O)c1cc(=O)[nH]c2ccccc12)Nc1nc(-c2ccc(F)cc2)cs1 | 23.8 | 45.8 | -15.5 | -1.4 | 44.1* | -1.0
COc1c(C(=O)Nc2nccs2)ccc2ccccc12 | 37.2* | 57.0 | -35.0 | -3.8 | 41.7* | -1.1
CCOc1cc(/C=N/Nc2ncnc(Cl)c2N)ccc1O | · | 50.7 | -24.3 | 4.5 | 57.2* | -5.7
N#Cc1cccc(NC(=O)c2cc(C3CCCCN3S(=O)(=O)c3cccc4cccnc34)on2)c1 (stereo not drawn) | -3.4 | · | · | -3.1 | 52.2* | -25.1
O=c1[nH]c(CN2CCN(S(=O)(=O)/C=C/c3ccccc3)CC2)nc2ccccc12 | -1.2 | 1.5 | · | -1.7 | -1.3 | -0.3
O=c1c2ccccc2oc2c1oc1ccccc12 | 25.3 | 102.8* | -25.7 | 0.5 | 54.2* | 2.4
Cc1cc(C)c2nc(N3CCCC(C(=O)NC4CCCC4)C3)sc2c1 (stereo not drawn) | 0.6 | 25.3 | -3.7 | -0.6 | 57.8* | -5.2
O=C(NC1CCCC1)c1noc2c1CCCCC2 | 43.5* | · | · | -3.0 | · | 16.0
SMILES | Wnt bcat act | MITF act | PfHsp90 yeast 2 | Glyco luc inh | esBAF inh | Vif imaging
Clc1cccc(CSc2ncn(-c3ccccc3)n2)c1 | 2.3 | 54.7 | · | -1.0 | 42.2* | 0.2
C[C@@H]1CN([C@H](C)CO)C(=O)c2cccc(NC(=O)NC3CCCCC3)c2O[C@@H]1CN(C)S(=O)(=O)c1ccccc1 | · | · | · | · | 4.5 | ·
O=C1/C(=C/c2cccnc2)CC/C1=C\c1cccnc1 | 7.2 | -4.8 | 3.5 | 8.5 | · | -3.7
Clc1ccc(CSc2ncn(-c3ccccc3)n2)cc1 | · | 16.5 | · | -0.3 | 57.7* | 3.6
COc1ccccc1/C=C/C=N/n1c(-c2ccccn2)n[nH]c1=S | 23.7 | ? | 2.7 | -3.8 | 55.8* | -3.1
O=C(Nc1ccc(N2CCN(C(=O)c3ccco3)CC2)cc1)c1cccc(F)c1 | 5.2 | · | · | -4.3 | 53.6* | 4.7
CCCCn1c(NC(=O)c2ccccc2Cl)c(C#N)c2nc3ccccc3nc21 | 5.5 | -6.6 | 77.8* | 0.7 | -19.7 | -29.5
O=C(C1COc2ccccc2O1)N1CCc2ccccc2C1 (stereo not drawn) | · | · | -25.8 | -7.0 | 46.5* | 13.1
COc1ccc(C2CC(c3ccccc3)=NN2C(=O)COC(=O)CNC(=O)c2ccccc2)cc1 (stereo not drawn) | -6.9 | -0.7 | 10.5 | 0.0 | 34.2 | 13.8
O=C(NCCc1ccccc1)c1ccccc1C(=O)NCCc1ccccc1 | 12.5 | · | · | 1.9 | 23.3 | 29.8
CCCOc1ccccc1Nc1nnc(C)c(=O)[nH]1 | · | -2.5 | · | -0.6 | 2.1 | 11.0
Cc1ccc(NC(=O)c2ccc(Cl)cc2Cl)cc1O | 47.8* | 54.8 | 8.7 | -3.5 | · | -3.3
O=C1c2ccccc2C(=O)N1CCCc1nc2ccccc2c(=O)n1CCCn1ccnc1 | · | 10.4 | · | 3.3 | 3.6 | -17.4
CC(C)NC(=O)c1ccc(-c2ccccc2C(F)(F)F)o1 | · | 75.8 | -29.4 | -0.5 | 47.2* | -1.4
CCOC(=O)c1cc(-c2ccccc2)sc1NC(=O)COC(=O)c1ccc(Cl)c(S(N)(=O)=O)c1 | · | -9.0 | -12.3 | -2.6 | · | 4.2
O=S(=O)(NCC1CCCO1)c1ccc(NS(=O)(=O)c2ccc(F)cc2)cc1 (stereo not drawn) | 2.3 | -11.1 | 37.4 | 0.4 | 1.3 | -10.4
O=C(O)c1cc(NN=C2c3ccccc3-c3ccccc32)ccc1Cl | 4.2 | 10.5 | -16.1 | 1.9 | -5.3 | -2.4
C[C@H](CO)N1C[C@H](C)[C@H](CN(C)C(=O)Nc2cccc(F)c2)OCc2ccccc2-c2c(n(C)c3ccccc23)C1=O | · | · | · | · | 1.4 | ·
CCN(Cc1nc2cc(Cl)ccc2c(=O)[nH]1)C(=O)C1CC(=O)N(c2cccc3ccccc23)C1 (stereo not drawn) | -1.8 | 3.4 | 12.7 | 2.2 | -2.8 | 0.8
CC(=O)Nc1ccc(-c2cc(NC(C)=O)n(-c3ccccc3)n2)cc1 | · | 1.6 | -1.3 | 0.3 | -6.8 | -0.8
O=C1CCN(Cc2ccccc2)CCN1[C@H](CO)Cc1ccccc1 | 14.4 | 4.6 | -12.5 | 1.7 | -0.7 | -2.3
Oc1ccc(/C=N/Nc2nc(-c3cccnc3)nc3ccccc23)c(O)c1 | 0.7 | 15.7 | 18.3 | 8.4 | 58.1* | ·
Cc1cc(C(=O)OCC(=O)Nc2c(F)cccc2F)c(C)n1-c1ccccc1 | 13.8 | 27.9 | -5.4 | -5.6 | 48.4* | -12.4
COc1ccc(Nc2ncnc3ccccc23)cc1 | 18.2 | 96.8* | 24.1 | -7.1 | 29.2 | -8.3
CCc1cc2c(=O)c(-c3nc(C)cs3)coc2cc1O | 38.9* | 47.9 | -25.3 | 3.1 | 47.8* | -3.2
CC1CCN(c2ccc(NC(=S)NC(=O)c3ccco3)cc2)CC1 | · | 16.6 | 5.4 | 0.8 | 45.8* | -20.6
O=C1CCCC(O)=C1N=Nc1ccc(C(=O)O)cc1 | -4.2 | -3.5 | 9.2 | -1.3 | -6.8 | -2.2
